Shown are actives, neighbours in structure and some others; about 2.3% of the full set was active somewhere.
ELG1 DNA repair: qHTS screen for small molecules that inhibit ELG1-dependent DNA repair in human embryonic kidney (HEK293T) cells expressing luciferase-tagged ELG1; HEK293T ELG1-luciferase reporter, luminescence, 16 h; DNA damage induced by 5-fluorouridine; Potency, µM (titrated, usually from 46.1 µM), inactives show top-dose activity change, negative = inhibition, actives largely listed as inhibitors; hit rate 2.3% among 330,000; AID 504467, 2011; also: potency is read from the fitted curve at half-maximal effect; % is scaled to controls: 0 for no effect and ±100 for the full control effect; nearly all actives have a fitted effect of over 55% in size
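HEK293T cells expressing luciferase-tagged ELG1 (2,000/well) received 5-Fluorouridine plus compound or DMSO for 16 hr at 37 °C. Luciferase was read by ONE-Glo luminescence after 30 min at room temperature.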
TRPV1 potentiator: HTS Assay for Compounds that Act as Potentiators of the Vanilloid Receptor 1 | Transient receptor potential cation channel subfamily V member 1 (Homo sapiens), Q8NER1 | potentiation, % at 8.33 µM | hit rate 0.02% among 320,000 | TRPV1-expressing cells, Fluo-8 calcium influx, capsaicin EC20 potentiation | AID 540277, 2011; in the data active = potentiation above about 80%; inconclusive = between about 30% and that limit; also: 0% is about no effect
Target sequence (Q8NER1 whole entry, looked up): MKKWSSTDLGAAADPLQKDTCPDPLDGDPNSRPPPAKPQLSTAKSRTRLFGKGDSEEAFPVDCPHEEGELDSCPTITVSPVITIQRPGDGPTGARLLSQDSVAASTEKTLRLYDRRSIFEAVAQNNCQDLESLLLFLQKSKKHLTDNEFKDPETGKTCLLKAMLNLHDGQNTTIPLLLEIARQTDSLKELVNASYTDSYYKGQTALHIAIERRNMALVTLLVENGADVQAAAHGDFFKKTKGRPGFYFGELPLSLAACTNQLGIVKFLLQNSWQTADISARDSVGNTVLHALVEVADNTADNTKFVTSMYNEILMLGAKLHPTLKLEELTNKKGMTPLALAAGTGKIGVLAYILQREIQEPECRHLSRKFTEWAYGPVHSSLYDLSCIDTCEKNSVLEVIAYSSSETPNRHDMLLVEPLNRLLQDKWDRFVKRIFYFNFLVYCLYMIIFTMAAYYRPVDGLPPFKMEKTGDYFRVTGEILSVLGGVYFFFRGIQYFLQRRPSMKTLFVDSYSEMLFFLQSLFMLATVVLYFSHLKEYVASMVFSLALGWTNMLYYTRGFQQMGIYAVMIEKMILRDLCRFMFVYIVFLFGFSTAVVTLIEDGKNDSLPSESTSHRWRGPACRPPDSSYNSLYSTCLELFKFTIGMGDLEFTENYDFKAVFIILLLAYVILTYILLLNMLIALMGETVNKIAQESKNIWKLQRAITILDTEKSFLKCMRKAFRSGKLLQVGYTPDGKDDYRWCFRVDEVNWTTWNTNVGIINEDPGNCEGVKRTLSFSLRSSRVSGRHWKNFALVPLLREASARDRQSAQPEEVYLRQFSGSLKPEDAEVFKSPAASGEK
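Fluo-8 calcium influx in TRPV1-expressing cells, kinetic read (ex 480/em 520 nm). Compound added and read 3 min for agonist activity, followed by capsaicin at EC20 final and 2 min further read for enhancement.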
FUS yeast rescue: qHTS for Suppressors of FUS Proteinopathy: Primary screen using FUS-linked yeast assay | Potency, µM (top dose mostly 76.6 µM), most hits filed as activators | AID 1347120, 2019 | hit rate 0.24% among 390,000 | S. cerevisiae FUS-expressing, growth rescue, OD600, 24 h;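 also: potency is read from the fitted curve at half-maximal effect; plate controls were DMSO vehicle for no effect and reference control for full effect; nearly all actives have a fitted effect of over 55% in size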
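S. cerevisiae expressing FUS from galactose induction served as the toxicity model. Growth after 24hr at 30C, read as absorbance at 600 nm, indicates suppression of toxicity; compounds dosed at several concentrations.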
Giardia killer: Small Molecules that selectively kill Giardia lamblia: qHTS; Giardia lamblia trophozoite viability; activity change, % at 7.66 µM, hits read low; hit rate 0.15% among 340,000; AID 540267, 2011; in the data active = activity change below about -80%; inconclusive = between about -30% and that limit;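 also: parasites exposed to compound for two days anaerobically before the ATP read; % is scaled to controls: 0 for no effect and ±100 for the full control effect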
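Luminescent ATP signal served as the viability read-out, measured 15-30 min after adding ATP detection reagent to trophozoites that had been incubated with compounds for 48 hrs at 37 deg C anaerobically at 100 cells/well.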
TRPV1 agonist: HTS Assay for Compounds that Act as Agonists of the Vanilloid Receptor 1; hit rate 0.19% among 320,000; activation, % at 8.33 µM; AID 540275, 2011; TRPV1-expressing cells, Fluo-8 calcium influx, agonist mode; Transient receptor potential cation channel subfamily V member 1 (Homo sapiens), Q8NER1; in the data active = activation above about 80%; inconclusive = between about 30% and that limit; also: 0% is about no effect
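Fluo-8 calcium influx in TRPV1-expressing cells, kinetic read (ex 480/em 520 nm). Compound added and read 3 min for agonist activity, followed by capsaicin at EC20 final and 2 min further read for enhancement.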
* marks the source's active call; other numbers are inactive results; i = inactive; ? = inconclusive; . = no result shown; ! = a repeat was not active. Unless noted, calls follow the shape of the dose curve; as a rule, active = well fitted curve in the direction sought with a large enough effect; inconclusive = small, poorly fitted or top-dose-only effect, or another doubt; inactive = no such curve, though single readings can be large; an effect the other way counts as inactive or inconclusive.

SMILES | ELG1 DNA repair | TRPV1 potentiator | FUS yeast rescue | Giardia killer | TRPV1 agonist
CCOc1ccc(C(=O)NC(C(=O)NCC2CCCO2)C(C)C)cc1 (configuration not stated) | 23.1µM* | ? | i | 3.9 | 0.0
Cc1ccc(NC(=O)c2ccc(OCc3c(C)noc3C)cc2)cc1C | 10.3µM* | . | i | -1.7 | .
Cc1ccc(SCc2nc3ccccc3n2CC(=O)Nc2ccccc2)cc1 | -5.9% | 16.9 | i | -4.2 | 9.6
CCN(CC)S(=O)(=O)c1cccc(NC(=O)c2ccc(-n3nc(C)cc3C)cc2)c1 | 14.6µM* | -4.6 | . | -19.6 | 3.4
COC(=O)C[C@H]1CC[C@@H]2[C@H](COc3ccc(NC(=O)NCc4ccccc4)cc3C(=O)N2C)O1 | . | . | i | . | .
COc1ccc(C(c2nnnn2C2CCCCC2)N2CCN(c3ccc(OC)cc3)CC2)cc1 (configuration not stated) | -3.7% | -8.0 | ? | 7.2 | 0.5
Cc1noc(C)c1COC(=O)c1ccccc1Sc1ccccc1C#N | 23.1µM* | 11.9 | i | 6.3 | 17.0
COC(=O)c1sc(C(C)(C)C)cc1CS(=O)(=O)c1ccccn1 | 16.4µM* | -23.4 | i | 7.0 | 27.8
COC(=O)c1c(NC(=O)CN2C(=O)c3ccccc3C2=O)sc(Cc2ccc3c(c2)OCO3)c1C | 10.3% | 3.4 | i | -5.0 | -2.8
COc1ccc(C(=O)CN2CCN(c3cc(C)nc4ccccc34)CC2)cc1 | 8.2µM* | -4.8 | i | 29.3 | 4.5
Cc1ccc(S(=O)(=O)Nc2ccc(O)c3ccccc23)c(C)c1 | 16.4µM* | ? | i | -8.9 | 2.2
O=C(Nc1cccc(Br)c1)c1cccc(OC(=S)N2CCOCC2)c1 | 14.6µM* | 19.2 | ? | -4.5 | 0.3
CC1(C)Cc2c(sc3c2c(N)nc(=S)n3Cc2ccccc2)CO1 | 2.0% | -2.6 | . | . | -3.1
COCCCn1c(=O)c2sccc2n2c(CCCC(=O)Nc3cc(C)cc(C)c3)nnc12 | . | . | i | . | .
O=C(CCN1CCN(c2ccccc2)CC1)N/N=C/c1ccc([N+](=O)[O-])o1 | 0.0% | 8.4 | i | ? | 1.5
CC(=O)Nc1ccc(S(=O)(=O)N2CCN(Cc3ccccc3[N+](=O)[O-])CC2)cc1 | 9.2µM* | 8.1 | i | -3.6 | 1.4
Cc1ccc2cc(C#N)c(N3CCCN(S(=O)(=O)c4ccccc4)CC3)nc2c1C | . | . | 6.31µM* | 4.1 | .
CN1CCN(Cc2nc3ccccc3c(=O)n2Cc2nc(-c3cccc([N+](=O)[O-])c3)cs2)CC1 | ? | -3.6 | ? | 9.5 | -5.9
Cc1cccc(C(=O)NCC(=O)OCc2cc(=O)n3nc(C4CCCCC4)sc3n2)c1 | . | . | i | . | .
Cc1[nH]c(-c2ccc(F)cc2)cc1C(=O)N1CCN(c2ccccc2)CC1 | ? | 6.3 | i | 11.8 | 6.6
CN(C)/C=C1\C=C2C(=O)c3ccccc3N2C1=O | 0.0% | -20.5 | i | 9.5 | 92.5*
CC(=O)n1c2ccccc2c2ccccc21 | -27.6% | 8.2 | i | 16.2 | -1.4
COc1cccc(/C=C/C(=O)OCC(=O)c2c[nH]c3ccccc23)c1OC | 16.4µM* | -13.6 | i | 13.1 | 14.0
NC(=S)n1[nH]c(-c2ccc([N+](=O)[O-])cc2)c(N=Nc2ccc(Cl)cc2)c1=O | 2.91µM* | -15.9 | i | -1.6 | 1.1
COc1ccc(C2(CNC(=O)c3ccc(OC)c([N+](=O)[O-])c3)CCCCC2)cc1OC | 14.6µM* | -8.7 | . | 16.9 | -1.9
SMILES | ELG1 DNA repair | TRPV1 potentiator | FUS yeast rescue | Giardia killer | TRPV1 agonist
CCN(Cc1ccccc1)C(=O)c1nc(-c2cccc(F)c2)n2c1CCCCC2 | . | . | i | . | .
Cc1cccc(-n2c(O)c(C=Nc3ccccc3O)c3ccccc3c2=O)n1 | 23.1µM* | 11.4 | i | -22.1 | 3.1
CCOC(=O)c1ccc(NC(=O)c2nc[nH]c2C(=O)NC2CCN(C(=O)OC(C)(C)C)CC2)cc1 | 6.4% | 3.2 | ? | ? | -1.6
CCOc1ccc(C(C)NC(=S)NCc2ccc(F)cc2)cc1 (configuration not stated) | ? | -9.5 | i | 40.8 | 86.5*
CN(Cc1ccc(F)cc1)S(=O)(=O)c1nnc(NC(=O)c2ccc(F)cc2)s1 | . | . | i | . | .
CS(=O)(=O)c1ccc2nc(NC(=O)C3=NN(c4ccccc4)C(=O)CC3)sc2c1 | -3.1% | -0.8 | i | -5.0 | 2.3
O=C(CCCn1c(=S)[nH]c2cc3c(cc2c1=O)OCO3)N1CCN(c2ccc(F)cc2)CC1 | 16.4µM* | 4.6 | i | 10.8 | 1.0
CCOc1ccc(-c2nn3c(-c4cc(-c5ccccc5)n[nH]4)nnc3s2)cc1 | . | . | . | 63.4 | .
CN1CCC(N[C@@H](Cc2c[nH]c3ccccc23)C(=O)NCC(c2ccccc2)c2ccccc2)(C(=O)NC2CCCCC2)CC1 | . | . | i | . | .
COc1ccc(CCNC(=O)C(=O)NCC2CCCN2S(=O)(=O)c2ccc(OC)cc2)cc1 (configuration not stated) | 20.6µM* | -2.5 | i | -10.5 | -3.9
COc1cccc(-c2nn(C)c3sc(C(=O)N4CCOCC4)cc23)c1 | 18.4µM* | . | i | 0.5 | .
COc1cc(SC)ccc1C(=O)Nc1ccc(OCC(=O)N2CCOCC2)cc1 | ? | 13.7 | i | ? | 1.6
Cc1c(C(=O)NCc2ccccc2)oc2ccc(S(=O)(=O)N3CCCC3)cc12 | 14.6µM* | . | i | ? | .
Cn1c(=O)c(C(=O)COC(=O)c2cc(C3CC3)nc3ccccc23)c(N)n(Cc2ccccc2)c1=O | -28.8% | ? | ? | ? | 1.4
COC(=O)c1ccc(NC(=O)CC2C(=O)N(c3ccc(Cl)cc3)C(=O)N2Cc2cccs2)cc1 (configuration not stated) | . | . | i | . | .
OC(c1ccc(Cl)cc1)c1ncc(-c2ccccc2F)[nH]1 (configuration not stated) | . | . | i | . | .
COc1ccc2c(c1)[nH]c1c(N3CCN(Cc4ccc5c(c4)OCO5)CC3)ncnc12 | 20.6µM* | -14.4 | . | -2.3 | 13.4
COc1ccc(COCC(O)CN2CCN(S(=O)(=O)c3ccc(C(C)C)cc3)CC2)cc1 (configuration not stated) | 13µM* | 1.4 | . | -3.8 | 13.7
COc1ccc(-c2csc3ncnc(N4CCN(S(=O)(=O)c5cccs5)CC4)c23)cc1 | ? | -19.4 | i | 14.2 | -1.1
